We go through 36 compounds from PubChem BioAssay AID540259 (Broad Institute, 2011).

Entries with a potency or affinity are not part of this list. Activity calls are given as the source filed them.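 Rule for the calls: active = cell killing, meaning signal decrease, with fitted half-maximal dose at or below ten times the top valid tested dose; inconclusive = poor fit, or flat curve with 30 to 70% signal loss; inactive = the rest.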

A short description of the test: ATP-based viability loss in HeLa cells – cell-based, CellTiter-Glo luminescence, cherry-pick samples, cytotoxicity control for MITF activator project, dose response (AID 540259). Conditions: 24 h; series mostly up to 35 µM. In general terms: ATP-based viability assays read luminescence as a measure of living cells.
Turning to `CCN(CC)c1ccc(C(=O)NNC(=O)c2cccn2C)cc1`, the outcome was inactive.
Turning to `CC(=O)c1cccc(NC(=O)c2cc3nc(C)cc(C)n3n2)c1`, the compound was called inactive.
In the case of `COc1ccc(/C(N)=N/OC(=O)c2cccs2)cc1OC` it was “inactive”.
For the compound `Clc1ccc(-c2cc(CSc3ccccc3)on2)cc1`, the result was inactive.
Consider `CC(=O)Nc1ccc2c(c1)ncn2-c1ccccc1`, for which the result was inactive.
As to `Cn1c2ccccc2c(=O)c2cc(C#Cc3ccccn3)ccc21`, the result was inactive.
To `Cc1ccn2cc(C(=O)Nc3nnc(C)s3)nc2c1` belongs “inactive”; to `Cc1ccc(NC(=O)Nc2ccc3c(c2)OCO3)c(OC(F)F)c1`, “inactive”; to `CCN=c1scc(-c2ccc(F)cc2)n1/N=C/c1ccccn1`, “inactive”.
To `Cc1ccc(CNc2nc(C)cs2)cc1` belongs “inactive”; to `COc1ccc(-c2cn(CC3CCCCC3)nn2)cc1`, “inactive”.
As for `Cc1cccc(C(=O)Nc2ccn(C)n2)c1`, the compound was called inactive.
Consider `c1cncc(-c2nc3ccccc3s2)c1`, for which the compound was classed as inactive.
For the compound `Cc1ccc(C2=NN(S(C)(=O)=O)C(c3cccs3)C2)cc1` (stereo unspecified), the call was inactive.
As to `COc1ccc(NC(=S)c2ccccc2)cc1`, the call was inactive.
Regarding `Brc1ccccc1-n1nnc(-c2nccs2)n1`, the call was inactive.
In the case of `Cn1c(NC(=O)CCC2CCCCC2)cc(=O)n(C)c1=O`, the compound was classed as inactive.
Take `Cc1cc(C)n2nc(SCN3C(=O)c4ccccc4C3=O)nc2n1`: the result was inactive.
In the case of `O=C(c1nnc(-c2ccc(Cl)cc2)o1)C1CCCC1` it was “inactive”; in that of `O=c1c2ccccc2oc2cc(NCCCn3ccnc3)ccc12`, “inactive”.
`COc1ccc(-c2ccc3oc(-c4ccsc4)cc(=O)c3c2)cn1`: the call was inactive.
As for `O=C(Cc1ccc(O)cc1)NC1CCCCCC1`, the compound was called inactive.
To `COc1ccc(C(=O)NCCn2ccc3ccccc32)cc1` belongs “inactive”.
For `COc1ccccc1C(=O)NCC(=O)Nc1ccc2c(c1)CCC2`, the compound was classed as inactive.
In the case of `Nc1nonc1-n1nnc(C(=O)N/N=C/c2ccc(OCc3ccccc3F)cc2)c1CN1CCCCC1`, the result was inactive.
In the case of `O=C(N/N=C/c1ccccc1C(F)(F)F)c1ccc(O)cc1` it was “inactive”; in that of `COc1ccc(-c2noc(-c3cccc(OC)c3OC)n2)cc1OC`, “inactive”; in that of `Cc1nc2ccccc2nc(=O)c1NNc1ccccc1`, “inactive”.
To `COc1ccc(-c2cc(C(=O)Nc3ccccc3F)on2)cc1` belongs “inactive”.
To `COc1ccc(Br)c(C(=O)Nc2nc3ccccc3[nH]2)c1` belongs “inactive”.
As to `C=CCNC(=O)c1ccc2nc(Cc3ccc(OC)cc3)oc2c1`, the result was inactive.
As for `COc1ccc(C(=O)Nc2cc3c4c(c2)CC(=O)N4CCC3)c(OC)c1`, the result was inactive.
With `COc1ccc(NC(=O)n2ncc3cc(Cl)ccc32)cc1OC`, the result was inactive.
In the case of `O=c1[nH]c(Cc2cccs2)nc2scc(-c3ccc(Cl)cc3)c12` it was “inactive”; in that of `Cc1ccc(S(=O)(=O)Nc2cccc(-c3ccc(N4CCCCCC4)nn3)c2)cc1`, “inactive”.
For the compound `c1ccc(-c2nc3ccccc3[nH]2)cc1`, the result was inactive.
